What is called AC50 is the concentration at which the activity in the assay is half-maximal.

AC50 and activity, negative = inhibition data for 88 compounds are collected here from PubChem BioAssay AID1851 (National Center for Advancing Translational Sciences (NCATS), 2009).

Structures are written as SMILES. Out of some 16,000 compounds screened, about 5,700 (36%) were called active. Inconclusive results (about 24%) are left out. Calls come from the whole dose curve; as a rule, active = well fitted curve in the direction sought with a large enough effect; inconclusive = small, poorly fitted or top-dose-only effect, or effect the other way; inactive = no such curve, though single readings can be large or run the other way. This is one part of the list.
% is set by controls: 0 for no effect and ±100 for the full control effect.

In the assay the target is Cytochrome P450 1A2 (Homo sapiens) (UniProt P05177). In words: Cytochrome panel assay with activity outcomes. The conditions noted are these: recombinant CYP, pro-luciferin dealkylation, luminescence, p450-cyp1a2; series mostly up to 57.1 µM.
Cytochrome P450 1A2 (Homo sapiens), sequence (P05177 whole entry, looked up): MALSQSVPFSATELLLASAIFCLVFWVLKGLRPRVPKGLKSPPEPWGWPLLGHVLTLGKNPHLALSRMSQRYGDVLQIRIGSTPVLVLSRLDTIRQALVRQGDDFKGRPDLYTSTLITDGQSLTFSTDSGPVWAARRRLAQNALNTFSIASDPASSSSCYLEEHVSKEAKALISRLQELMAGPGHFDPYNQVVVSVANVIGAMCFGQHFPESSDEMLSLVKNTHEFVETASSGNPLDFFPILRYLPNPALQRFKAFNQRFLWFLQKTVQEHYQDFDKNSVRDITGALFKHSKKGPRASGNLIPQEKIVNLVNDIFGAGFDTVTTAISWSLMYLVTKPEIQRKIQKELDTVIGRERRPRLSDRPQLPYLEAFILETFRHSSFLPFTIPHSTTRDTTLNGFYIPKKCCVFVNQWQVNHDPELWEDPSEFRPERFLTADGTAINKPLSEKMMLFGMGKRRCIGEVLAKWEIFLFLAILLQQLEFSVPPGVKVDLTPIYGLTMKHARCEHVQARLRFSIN
Regarding `Cc1nn(CC(O)COc2ccc3c(c2)CCC3)c(C)c1Br` (stereo not drawn), the AC50 is 12.6 µM (active).

Take `CN(C)c1nc(-c2ccccc2C(F)(F)F)nc2ccccc12`: the AC50 is 0.251 µM (active).

As for `COc1[nH]c2ccc(F)cc2c1C(=O)OCC1CCN(CCNS(C)(=O)=O)CC1`, the AC50 result is “inactive”.

`CCOC(=O)[C@]1(CC(=O)O)CCCC1=O`: the activity, negative = inhibition is -12.7% [at 11.4 µM] (inactive).

In the case of `COc1ccc(/C=N/NC(=O)CCCOc2ccc(Cl)cc2Cl)cc1[N+](=O)[O-]`, the AC50 was 1.26 µM (active).

With `C=CC[C@@H](C(=O)O)c1ccccc1`, the activity, negative = inhibition is 0.428% [at 11.4 µM] (inactive).

On to `CS(=O)(=O)N1CCC2(CC1)CN(Cc1cc(C(F)(F)F)cc(C(F)(F)F)c1)C2`, for which the AC50 result is “inactive”.

`CN(C)c1ccc(-c2nccc(Nc3ccc(F)cc3)n2)cc1`: the AC50 was 0.501 µM (active).

For the compound `Cc1c(NC(=S)/C=C2\N(C)c3ccccc3C2(C)C)c(=O)n(-c2ccccc2)n1C`, the AC50 entry was “inactive”.

For the compound `O=C(c1cnccn1)N1CCC[C@@]2(CCN(c3cccc(-c4ccccc4)c3)C2)C1`, the AC50 was 25.1 µM (active).

Consider `Oc1ccc(Cl)cc1Cc1cc(Cl)cc(Cc2cc(Cl)ccc2O)c1O`, for which the activity, negative = inhibition was -23.8% [at 2.29 µM] (inactive).

`COCC(=O)N1CCC2(CC1)CN(C(=O)Nc1ccccc1)C2`: the concentration at half-maximal activity (AC50) was 12.6 µM (active).

Take `CCOC(=O)c1ccc(NC(=O)C(=O)NCC2CCCO2)cc1` (stereo not drawn): the AC50 result is “inactive”.

For the compound `Cc1cnc(CNc2ccnc(-c3ccccc3C(F)(F)F)n2)cn1`, the half-maximal activity concentration (AC50) was 15.8 µM (active).

Turning to `CCOC(=O)C1CCCN(C/C=C/c2ccccc2[N+](=O)[O-])C1` (stereo not drawn), the concentration at half-maximal activity (AC50) was 4.47 µM (active).

Take `Cc1ccc(C)c(NC(=O)C2(C)CC3c4ccccc4C2c2ccccc23)c1` (stereo not drawn): the AC50 entry is “inactive”.

As to `CC(=O)Nc1ccc(C#Cc2ccc(NC(C)=O)cc2)cc1`, the AC50 entry is “inactive”.

Turning to `Cc1cccc2c1OCC/C2=N\NC(=O)COc1ccccc1Cl`, the AC50 was 0.891 µM (active).

As to `O=C(c1cc(C(F)(F)F)cc(C(F)(F)F)c1)N1CCC2(CCN(Cc3ccccc3)CC2)CC1`, the AC50 entry is “inactive”.

Take `Cc1ccccc1NC(=O)C(C)c1cccc(C(=O)c2ccccc2)c1` (stereo not drawn): the half-maximal activity concentration (AC50) is 11.2 µM (active).

In the case of `CC(C)=CCC/C(C)=C/CO/N=C1/C[C@@H](O)[C@@H](O)[C@@H]2[C@@H]3C(=O)N(C[C@@H]4CCCO4)C(=O)[C@H]3CC[C@H]12`, the activity, negative = inhibition was -0.0642% [at 11.4 µM] (inactive).

For the compound `O=C(Nc1cccc(F)c1)N1CC[C@@]2(CCCNC2)C1`, the AC50 result was “inactive”.

For the compound `Cc1ccc(C(=O)C(OC(=O)CNS(=O)(=O)c2ccccc2)c2ccccc2)cc1` (stereo not drawn), the AC50 entry is “inactive”.

With `Cc1nn(Cc2ccc(Cl)cc2)c(C)c1NC(=O)CSc1nc2c(c(C(F)(F)F)n1)CCc1ccccc1-2`, the AC50 entry was “inactive”.

For `Cc1cc(C(=O)CSc2nnc(-c3ccccc3)o2)c(C)n1CC1COc2ccccc2O1` (stereo not drawn), the AC50 entry is “inactive”.

Regarding `CCCCC(=O)NCCc1c(Cc2ccccc2)[nH]c2ccccc12`, the half-maximal activity concentration (AC50) is 3.16 µM (active).

Consider `Cc1ccc(C)c(NC(=O)C2C3CCCC2C3c2ccccc2)c1` (stereo not drawn), for which the AC50 result is “inactive”.

For `Cc1ccc(CNC(=O)C2CC(c3ccccc3[N+](=O)[O-])=NO2)cc1` (stereo not drawn), the half-maximal activity concentration (AC50) was 5.01 µM (active).

For the compound `CCCCC1(C)OC(=O)C(=Cc2ccc(N(CC)CC)cc2)C(=O)O1` (stereo not drawn), the concentration at half-maximal activity (AC50) was 5.01 µM (active).

Take `COc1ccc(CCNC(=O)CCN2C(=O)COc3ccc(C)cc32)cc1OC`: the AC50 entry is “inactive”.

In the case of `O=C(Nc1ccccc1)C(Cc1ccccc1)NC(=O)C12CC3CC(CC(C3)C1)C2` (stereo not drawn), the AC50 entry is “inactive”.

As for `CNc1ccnc(-c2c(C)noc2C)n1`, the AC50 was 1.26 µM (active).

On to `CN(C)c1ccc(-c2cncnc2NCc2cccnc2)cc1`, for which the AC50 is 1 µM (active).

Turning to `Cc1cccc(NC(=O)CSc2nc3nc(C)cc(C)c3c(=O)[nH]2)c1`, the half-maximal activity concentration (AC50) is 2 µM (active).

As to `CCn1cc(C(=O)O)c(=O)c2cc(F)c(N3CCN[C@@H](C)C3)c(F)c21`, the AC50 result was “inactive”.

Take `COc1ccc(-n2c(-c3cnccn3)n[nH]c2=S)cc1`: the AC50 result was “inactive”.

For `Cc1nc2cnc(N(C)C)nc2n(CCc2ccccc2)c1=O`, the concentration at half-maximal activity (AC50) was 1.26 µM (active).

`COc1cccc(N=Cc2c[nH][nH]c2=O)c1`: the half-maximal activity concentration (AC50) is 1 µM (active).

`COc1cc(CNn2nnnc2N)ccc1OCc1c(Cl)cccc1Cl`: the AC50 was 7.08 µM (active).

Turning to `O=C(O)CNc1ccc(C(=O)O)cc1`, the activity, negative = inhibition was -15.1% [at 11.4 µM] (inactive).

With `COC(=O)Nc1nc2ccc(SC(C)C)cc2[nH]1`, the AC50 was 0.501 µM (active).

Consider `O=C(c1ccc(Oc2ccc(C(F)(F)F)cn2)cc1)N1CCN(c2ccccc2)CC1`, for which the AC50 result was “inactive”.

In the case of `O=C(CCc1nc2ccccc2c(=O)[nH]1)OCC(=O)N1CCN(S(=O)(=O)c2ccccc2)CC1`, the AC50 result is “inactive”.

Turning to `Cc1ccccc1N1CCN(S(=O)(=O)C[C@@]23CC[C@H](C[C@H]2NC(=O)[C@@H](N)CCS(C)(=O)=O)C3(C)C)CC1`, the AC50 entry is “inactive”.

Turning to `O=c1c2c(n3cnnc3n1-c1ccccc1)-c1ccccc1CC21CCCCC1`, the AC50 entry was “inactive”.

As to `O=C(COc1ccc(Cl)cc1)Nc1ccc(N2CCN(C(=O)c3ccco3)CC2)cc1`, the AC50 entry was “inactive”.

On to `O=C(C1CCN(S(=O)(=O)c2cccc3nsnc23)CC1)N1CCN(c2ccccc2F)CC1`, for which the AC50 result was “inactive”.

Take `O=C1C=C(c2cccs2)CC(c2cccs2)C1n1cnc([N+](=O)[O-])c1` (stereo not drawn): the concentration at half-maximal activity (AC50) was 3.16 µM (active).

As for `CN(C)Cc1ccccc1-c1nc(NC2CC2)c2ccccc2n1`, the concentration at half-maximal activity (AC50) was 5.01 µM (active).

Regarding `FC(F)(F)c1cnc(/C=C/Nc2ccccc2Cl)c(Cl)c1`, the AC50 is 1.41 µM (active).

Turning to `NCCCCC(=O)O`, the AC50 entry is “inactive”.

For `COc1ccc2c(c1)nc(SCC(=O)c1ccc(Br)s1)n2C`, the AC50 was 7.94 µM (active).

Consider `COc1ccc(OC[C@@H](CO)OC)cc1`, for which the activity, negative = inhibition is -13.3% [at 11.4 µM] (inactive).

For `CCCC(=O)Nc1nnc(CCN2CCCCC2)s1`, the AC50 result was “inactive”.

Consider `Cc1ccc(C)c(C(=O)CN2C(=O)c3ccccc3S2(=O)=O)c1`, for which the AC50 entry was “inactive”.

Take `CCCSc1nnc2n(N)c(=O)c3ccccc3n12`: the AC50 was 4.47 µM (active).

For `Cc1ccc(C(=O)Nc2cc(Cl)ccc2OC(=O)c2ccc(C)cc2)cc1`, the AC50 was 10 µM (active).

As for `Cc1ccccc1NC(=S)NN1CCN(C)CC1`, the AC50 entry was “inactive”.

Regarding `CS(=O)(=O)Nc1ccc(S(=O)(=O)N2CCOCC2)cc1`, the AC50 result is “inactive”.

Consider `COc1ccc(-c2ccc(C(=S)N3CCN(C(C)=O)CC3)o2)cc1`, for which the AC50 was 2.24 µM (active).

As for `COCCCNC(=O)C1CC(=O)N(Cc2ccc(OC)cc2)C1` (stereo not drawn), the AC50 entry is “inactive”.

Take `COC(=O)c1ccc(NC(=O)c2cc3sccc3n2C)cc1`: the AC50 is 8.91 µM (active).

On to `COCCNC(=O)c1ccc2c(c1)nc(C)n2-c1cc(OC)c(OC)c(OC)c1`, for which the AC50 result was “inactive”.

Take `Cc1cn([C@H]2C[C@H](O)[C@@H](COC(N)=O)O2)c(=O)[nH]c1=O`: the activity, negative = inhibition was -14.6% [at 2.29 µM] (inactive).

Take `Cc1ccc(C2C(C(=O)c3ccco3)=C(O)C(=O)N2c2nnc(C)s2)cc1` (stereo not drawn): the AC50 result was “inactive”.

In the case of `O=C(Nc1cccc(F)c1)N1CC2(CCN(C(=O)c3csnn3)CC2)C1`, the AC50 entry was “inactive”.

Take `COc1ccc(/C(O)=C2/C(=O)C(=O)N(CCN3CCOCC3)C2c2ccc(C)cc2)cc1` (stereo not drawn): the AC50 entry is “inactive”.

`Cc1ccc(C(=O)N/C(=C/C=C/c2ccccc2)C(=O)NCc2ccco2)cc1`: the AC50 result is “inactive”.

With `Cc1c(Cl)cccc1NC(=O)c1ccc(-n2ccnc2)nc1`, the AC50 is 0.794 µM (active).

Consider `CCCNc1nc(NCC)nc(OC)n1`, for which the AC50 was 11.2 µM (active).

`CS(=O)(=O)Nc1cccc(-c2cncnc2-n2ccnc2)c1`: the half-maximal activity concentration (AC50) is 15.8 µM (active).

As for `Cc1ccc(CNC(=O)CCNS(=O)(=O)c2ccc3c(c2)c(=O)n(C)c(=O)n3C)cc1`, the AC50 entry was “inactive”.

As to `O=C(CC1(O)CCCCC1)OC1CCCC1`, the activity, negative = inhibition is -12.2% [at 11.4 µM] (inactive).

Regarding `CC[C@@]12CCCN3CCc4c(n(c5ccccc45)[C@](O)(C(=O)OC)C1)[C@H]32`, the AC50 entry is “inactive”.

For `O=C(c1cccc(F)c1)N1CCC2(CC1)CN(c1ccncc1)C2`, the AC50 result is “inactive”.

On to `Cc1cccc(NC(=O)c2ccc([N+](=O)[O-])o2)n1`, for which the AC50 is 5.01 µM (active).

With `CC1=NN(c2ccc(C)cc2C)C(=O)C1C(c1ccccc1)C1C(=O)N(c2ccc(C)cc2C)N=C1C` (stereo not drawn), the AC50 result was “inactive”.

Consider `CC(C)NC(=O)N1CCCC2(CCN(C(=O)c3csnn3)CC2)C1`, for which the AC50 entry is “inactive”.

On to `O=C(/C=C/c1ccc(Cl)cc1)NCCSc1ccccc1`, for which the AC50 is 1.58 µM (active).

As for `Cc1nc2cnc(Oc3ccccc3)nc2n(C2CC2)c1=O`, the concentration at half-maximal activity (AC50) is 10 µM (active).

Regarding `CC1CCCC(NC(=O)CCn2c(=O)oc3ccccc32)C1C` (stereo not drawn), the AC50 result is “inactive”.

In the case of `COc1cc(-c2ccc(=O)[nH]n2)ccc1OC(F)F`, the AC50 is 5.01 µM (active).

On to `O=C1CCN(S(=O)(=O)c2ccccc2)N1`, for which the AC50 result was “inactive”.

Regarding `COC(=O)CSc1nnc(CNc2ccc(Cl)cc2)n1-c1ccccc1`, the concentration at half-maximal activity (AC50) is 12.6 µM (active).

Take `O=C(O)c1ccc(OCc2ccccc2)c(Cl)c1`: the activity, negative = inhibition is -3.18% [at 2.29 µM] (inactive).

For `Cc1ccc(-c2nn(-c3ccccc3)cc2/C=N/NS(=O)(=O)c2ccccc2)cc1`, the AC50 was 4.47 µM (active).

For `CC12CCC(C(=O)Nc3ccccc3Br)(C/C1=N\O)C2(C)C` (stereo not drawn), the AC50 entry was “inactive”.

As to `Cc1ccc(S(=O)(=O)ON=C2CCN(S(=O)(=O)c3ccccc3)CC2)cc1`, the AC50 entry was “inactive”.
